Records with an inconclusive call do not appear. Active and inactive are the calls of the source. Unless noted, calls follow the shape of the dose curve; as a rule, active = well fitted curve in the direction sought with a large enough effect in the repeat runs; inconclusive = weak or mixed curves; inactive = no such curve, though single readings can be large; an effect the other way counts as inactive or inconclusive.
Key:
[1] = qHTS assay for small molecules that induce genotoxicity in human embryonic kidney cells expressing luciferase-tagged ATAD5 (AID 651632); also: nearly all actives have a fitted effect of over 15% in size
Outline: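 Luminescence read-out: after 16 hr compound exposure at 37C, ATAD5-luciferase HEK293T cells received Amplite, 30 min RT, then CCD imaging. A rise in signal marks genotoxic stress.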

[2] = qHTS assay for small molecule agonists of the p53 signaling pathway - cell viability (AID 651633; calls by dose curve;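 also: p53RE-bla HCT reporter cells with a stable beta-lactamase p53 reporter; series mostly up to about 83 µM; nearly all actives have a fitted effect of over 30% in size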)
Outline: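 Viability counter-read: CellTiter-Glo luminescence (30 min, room temperature) in the same p53RE-bla plates. These plates had been exposed to compounds for 16 h at 37 C.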

[3] = qHTS assay for small molecules that induce genotoxicity in human embryonic kidney cells expressing luciferase-tagged ATAD5 - cell viability (AID 651634; calls by dose curve; also: nearly all actives have a fitted effect of over 25% in size)
Outline: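 HEK293T ATAD5-luc cells, 2,000/well; compound 15.5 hr, 37C/5% CO2; CellTiter-Fluor 30 min, 37C; fluorescence read.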

[4] = qHTS assay for small molecule disruptors of the mitochondrial membrane potential - cell viability (AID 720634; calls by dose curve;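 also: human HepG2 liver cancer cells; series mostly up to about 83 µM; nearly all actives have a fitted effect of over 20% in size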)
Outline: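 Luminescence from CellTiter-Glo (ATP content) gave viability in HepG2 cells, read in the same wells as the MMP dye assay after 1 hr compound exposure at 37 C.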

[5] = qHTS assay for small molecule disruptors of the mitochondrial membrane potential (AID 720635); also: potency is read from the fitted curve at half-maximal effect
Outline: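 Mitochondrial membrane potential tracked with Mito-MPS dye, red aggregates (ex 540/em 590 nm) against green monomers (ex 490/em 535 nm). Compound treatment 1 hr at 37C, dye 30 min in HepG2.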

[6] = qHTS assay to test for compound auto fluorescence at 590 nm (red) in HepG2 cells (AID 720674)
Outline: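 1 hr compound incubation on HepG2 cells, 37 C, 5% CO2; plate read ex 540 nm / em 590 nm; intensities reported as Rose Bengal sodium equivalents.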

[7] = qHTS assay to test for compound auto fluorescence at 535 nm (green) in HepG2 cells (AID 720675)
[8] = qHTS assay to test for compound auto fluorescence at 590 nm (red) in HEK293 cells (AID 720679)
Outline: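 Intensity at 540nm excitation and 590nm emission is reported as Rose Bengal sodium-equivalent autofluorescence. Measurements followed overnight exposure (37C, 5% CO2) of HEK293 cells, 2,000 per well, to 23 nL compound.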

[9] = qHTS assay to test for compound auto fluorescence at 535 nm (green) in HEK293 cells (AID 720680)
[10] = qHTS assay to test for compound auto fluorescence at 460 nm (blue) in HEK293 cell free culture (AID 720681)
Outline: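 Blue fluorescence (Ex 405/Em 460 nm, triamterene-equivalent) was read immediately after pin transfer of compound or DMSO into medium (DMEM, 10% FBS) without cells.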

[11] = qHTS assay to test for compound auto fluorescence at 535 nm (green) in HEK293 cell free culture (AID 720682)
Outline: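 Fluorescein serves as the green reference fluorophore; each compound's intrinsic emission at 535 nm (excitation 485 nm) is reported as an equivalent amount of that dye, measured in serum-containing DMEM without cells.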

[12] = qHTS assay to test for compound auto fluorescence at 590 nm (red) in HEK293 cell free culture (AID 720683)
Outline: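 Red-channel autofluorescence of compounds in culture medium (DMEM, 10% FBS), no cells, measured at 540/590 nm. Rose Bengal sodium is the reference fluorophore for equivalence.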

[13] = qHTS assay to test for compound auto fluorescence at 590 nm (red) in HepG2 cell free culture (AID 720684)
Outline: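 No cells present: MEM + 10% FBS only. Compound pinned in, red label read (540/590 nm). Activity = fluorescence equivalent to Rose Bengal sodium.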

[14] = qHTS assay to test for compound auto fluorescence at 460 nm (blue) in HepG2 cell free culture (AID 720685)
Outline: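 Cell-free plates of MEM plus 10% FBS received 23 nL compound or DMSO vehicle; blue-channel (405/460 nm) intensity scored against triamterene as reference fluorophore.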

[15] = qHTS assay to test for compound auto fluorescence at 535 nm (green) in HepG2 cell free culture (AID 720686)
[16] = qHTS assay to test for compound auto fluorescence at 460 nm (blue) in HepG2 cells (AID 720687)
Outline: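 Blue-channel autofluorescence (Ex/Em 405/460 nm, triamterene-equivalent) was measured after 1 hr compound exposure at 37 C, 5% CO2. Cells were HepG2, plated overnight at 37 C in MEM plus 10% FBS.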

[17] = target: Glucocorticoid receptor (Homo sapiens) (UniProt P04150); assay: qHTS assay to identify small molecule antagonists of the glucocorticoid receptor (GR) signaling pathway (AID 720692; active = well fitted inhibition curve with a large enough effect in the signal ratio in the repeat runs, not every such curve was filed as active; the % refers to the signal ratio)
Outline: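 Read-out: beta-lactamase FRET substrate fluorescence, 2 h at room temperature, in HeLa cells stably carrying a GRE-driven bla reporter. Compounds were co-incubated with 5 nM dexamethasone agonist (final) for 18 h at 37 C.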

[18] = qHTS assay to test for compound auto fluorescence at 460 nm (blue) in HEK293 cells (AID 720678)
Outline: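 HEK293, 2,000 cells/well, 10% dialyzed FBS; attach 4-5 hr 37C; pin compound or DMSO; o/n 37C/5% CO2; fluorescence 405/460 nm; triamterene-equivalent units.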

[19] = qHTS assay for small molecule agonists of the p53 signaling pathway (AID 651631; calls by dose curve; also: nearly all actives have a fitted effect of over 15% in size)
Outline: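 Read-out is beta-lactamase FRET fluorescence measured 2 h after substrate addition at room temperature, in HCT-116 cells with a p53 response element-driven reporter exposed to compounds for 16 h at 37 °C.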

[20] = target: Glucocorticoid receptor (Homo sapiens) (UniProt P04150); assay: qHTS assay to identify small molecule agonists of the glucocorticoid receptor (GR) signaling pathway (AID 720691; active = well fitted activation curve with a large enough effect in the signal ratio in the repeat runs, not every such curve was filed as active; the % refers to the signal ratio)
Outline: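 HeLa GR-bla reporter line; cells pre-incubated 4 h, compound in DMSO 18 h at 37 C; LiveBLAzer B/G FRET substrate 2 h RT; fluorescence intensity read-out.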
% is scaled to controls: 0 for no effect and ±100 for the full control effect.

Chain of Glucocorticoid receptor (Homo sapiens) (P04150 whole entry, looked up): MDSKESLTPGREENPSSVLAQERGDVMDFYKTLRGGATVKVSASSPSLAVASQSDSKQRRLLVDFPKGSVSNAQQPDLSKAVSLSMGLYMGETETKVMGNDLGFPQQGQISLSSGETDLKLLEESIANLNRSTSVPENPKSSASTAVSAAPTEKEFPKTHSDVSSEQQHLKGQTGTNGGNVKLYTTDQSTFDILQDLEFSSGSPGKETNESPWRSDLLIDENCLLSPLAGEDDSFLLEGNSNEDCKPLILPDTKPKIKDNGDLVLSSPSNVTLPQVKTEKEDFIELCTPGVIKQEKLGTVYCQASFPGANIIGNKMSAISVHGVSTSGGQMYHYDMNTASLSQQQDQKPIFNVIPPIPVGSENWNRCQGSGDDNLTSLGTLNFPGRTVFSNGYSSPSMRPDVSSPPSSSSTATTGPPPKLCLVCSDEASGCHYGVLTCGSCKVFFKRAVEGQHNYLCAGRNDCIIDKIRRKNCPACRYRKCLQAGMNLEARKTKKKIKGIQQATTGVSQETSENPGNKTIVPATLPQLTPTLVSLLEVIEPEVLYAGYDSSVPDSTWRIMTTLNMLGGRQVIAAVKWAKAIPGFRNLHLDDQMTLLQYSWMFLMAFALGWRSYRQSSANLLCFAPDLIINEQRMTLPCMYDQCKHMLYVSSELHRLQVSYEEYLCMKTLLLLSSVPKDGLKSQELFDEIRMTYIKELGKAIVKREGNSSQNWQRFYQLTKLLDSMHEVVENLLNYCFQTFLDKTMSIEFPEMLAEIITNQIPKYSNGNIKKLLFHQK

CC(=O)Oc1cccc2c1C(=O)c1c(OC(C)=O)cc(C(=O)O)cc1C2=O
active: Potency [5] 13.3 µM
inactive: Potency [1] | Potency [2] | Potency [3] | Potency [4] | outcome [6] | outcome [7] | outcome [8] | outcome [9] | Potency [10] | outcome [11] | outcome [12] | outcome [13] | outcome [14] | outcome [15] | outcome [16] | Potency [17]

CC1(C)CC(O)CC(C)(C)N1[O]
inactive: Potency [1] | Potency [2] | Potency [3] | Potency [4] | outcome [6] | outcome [7] | Potency [18] | outcome [8] | outcome [9] | Potency [10] | outcome [11] | outcome [12] | outcome [13] | outcome [15] | outcome [16]

CCCCCCCCOCCCN
inactive: Potency [19] | Potency [3] | Potency [4] | outcome [6] | outcome [7] | Potency [18] | outcome [8] | outcome [9] | Potency [10] | outcome [11] | outcome [12] | outcome [13] | outcome [14] | outcome [15] | outcome [16] | Potency [20]

NC(=O)c1cc[n+](CC2=C(C(=O)[O-])N3C(=O)[C@@H](NC(=O)Cc4cccs4)[C@H]3SC2)cc1
inactive: Potency [1] | Potency [2] | Potency [3] | Potency [4] | Potency [5] | fluorescence, relative to Rose Bengal [6] -0.33% [at 18.6 µM] | fluorescence, % of fluorescein control [7] -0.0242% [at 18.6 µM] | fluorescence, % of fluorescent control [8] 0.0624% [at 18.6 µM] | fluorescence, % of fluorescein [9] 0.0094% [at 18.6 µM] | fluorescence, % of fluorescent control [10] 0.628% [at 18.6 µM] | activity change [11] 0.0615% [at 18.6 µM] | fluorescence, % of fluorescent control [12] 0.0033% [at 18.6 µM] | fluorescence, % of Rose Bengal [13] 0.512% [at 18.6 µM] | fluorescence, % of fluorescein control [15] -0.0061% [at 18.6 µM] | fluorescence, % of fluorescent control [16] 0.406% [at 18.6 µM]

CC(C)(Cc1c[nH]c2ccccc12)NCC(O)COc1ccccc1C#N (configuration not stated)
inactive: Potency [1] | Potency [2] | Potency [3] | Potency [4] | outcome [6] | outcome [7] | Potency [18] | outcome [8] | outcome [9] | Potency [10] | outcome [11] | outcome [12] | outcome [13] | outcome [14] | outcome [15] | outcome [16]

O=C(O)c1cccnc1Nc1cccc(C(F)(F)F)c1
inactive: Potency [1] | Potency [2] | Potency [3] | Potency [4] | outcome [6] | outcome [7] | Potency [18] | outcome [8] | outcome [9] | Potency [10] | outcome [11] | outcome [12] | outcome [13] | outcome [14] | outcome [15] | outcome [16] | Potency [17]
active: Potency [5] 11.9 µM

FC(F)(Cl)C(F)(Cl)Cl
inactive: Potency [1] | Potency [2] | Potency [3] | Potency [4] | Potency [5] | outcome [6] | outcome [7] | Potency [18] | outcome [8] | outcome [9] | Potency [10] | outcome [11] | outcome [12] | outcome [13] | outcome [14] | outcome [15] | outcome [16]

CCC[Si](OC)(OC)OC
inactive: Potency [1] | Potency [2] | Potency [3] | Potency [4] | Potency [5] | outcome [6] | outcome [7] | Potency [18] | outcome [8] | outcome [9] | outcome [11] | outcome [12] | outcome [13] | outcome [14] | outcome [15] | outcome [16] | Potency [20] | Potency [17]
